TexasRed fluor: counter-screen for TRb-SRC2 inhibitors: fluorescence interference; TRb/SRC2 Texas Red total fluorescence interference; Potency, µM (series often up to 106 µM); AID 1479; 0.29% of 280,000 active; active = well fitted curve in either direction with a large enough effect; inconclusive = small, poorly fitted or top-dose-only effect
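Flags fluorescent or light-absorbing compounds by total fluorescence, S + 2P, at 555 nm excitation and 632 nm emission. Mixture: 20 nM Texas Red SRC2 peptide, 0.6 uM human TRb LBD, 1 uM T3, 5% DMSO; compound exposure 5 h at ambient temperature.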
Tau fluor cs: counter-screen for tau fibril formation inhibitors; tau K18 P301L Alexa594 fluorescence, heparin fibrillization; Potency, µM (doses to about 57.7 µM); 0.93% of 280,000 active; note: nearly all actives have a fitted effect of over 55% in size
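Human K18 P301L tau (15 uM unlabeled plus 0.24 uM Alexa 594-labeled, final) in 100 mM sodium acetate pH 7 was mixed with compound and 20 uM heparin and incubated 6 hr at 37 C.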
Tau FP inhib: inhibitors of human tau fibril formation; AID 1468; Potency, µM (titrated, usually from 57.7 µM), usual class: inhibitors; K18 P301L tau heparin fibrillization, Alexa594 FP, 6 h; 0.39% of 280,000 active; note: nearly all actives have a fitted effect of over 55% in size
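Compound effects on tau fibrillization are measured by Alexa 594 fluorescence polarization (ex 555, em 632 nm). K18 P301L tau is used at 15 uM with 0.24 uM labeled tracer, and 20 uM heparin induces aggregation over 6 hr at 37 C.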
TRb SRC2 PPI: TRbeta-SRC2 interaction inhibition; TRbeta-SRC2 peptide binding, fluorescence polarization; receptor liganded with 1 µM T3; Potency, µM (doses to about 106 µM), hits mostly inhibitors; 0.065% of 280,000 active; AID 1469; note: nearly all actives have a fitted effect of over 50% in size
Target sequence (P10828 whole entry, looked up): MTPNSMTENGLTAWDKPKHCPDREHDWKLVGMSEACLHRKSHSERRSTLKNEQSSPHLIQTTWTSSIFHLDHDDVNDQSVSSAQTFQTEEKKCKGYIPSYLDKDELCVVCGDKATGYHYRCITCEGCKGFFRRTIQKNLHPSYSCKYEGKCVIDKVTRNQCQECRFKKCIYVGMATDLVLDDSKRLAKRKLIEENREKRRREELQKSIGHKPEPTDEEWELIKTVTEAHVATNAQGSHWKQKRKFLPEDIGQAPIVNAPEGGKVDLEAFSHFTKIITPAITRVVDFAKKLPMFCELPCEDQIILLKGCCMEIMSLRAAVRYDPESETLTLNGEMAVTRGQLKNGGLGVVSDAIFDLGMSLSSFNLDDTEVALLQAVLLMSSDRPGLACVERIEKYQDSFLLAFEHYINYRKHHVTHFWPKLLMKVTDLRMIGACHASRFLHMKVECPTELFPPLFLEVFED
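TRb LBD 0.6 uM + Texas Red SRC2 peptide 20 nM, 1 uM T3, Tris buffer w/ 5% DMSO; compound pinned, 5 h RT; FP read ex 555/em 632; normalized to unbound and bound controls.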
Tau ThT inhib: blocks human tau fibril formation measured by thioflavin T; AID 1460; recombinant tau K18 P301L (four-repeat tau fragment), heparin-induced fibrillization, ThT fluorescence; Potency, µM (doses to about 57.4 µM), actives largely listed as inhibitors; 2.1% of 270,000 active; note: nearly all actives have a fitted effect of over 55% in size
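Aggregation was driven by heparin (20 uM final) acting on recombinant tau […] bearing P301L in 100 mM sodium acetate pH 7; fibrils were detected with Thioflavin T.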
Large screens that a line does not name were inactive; [ ] = remark or other dose. Hits are enriched below; roughly 3.1% of the tested compounds scored in any of these assays. Unless noted, calls come from the whole dose curve; as a rule, active = well fitted curve in the direction sought with a large enough effect; inconclusive = small, poorly fitted or top-dose-only effect, or another doubt; inactive = no such curve, though single readings can be large; an effect the other way counts as inactive or inconclusive.

Cc1cccc(N=Cc2c(O)n(-c3ccccc3C)c(=O)[nH]c2=O)c1	none
CCOC(=O)C(Cl)Cc1cc(-n2nc(C)n(C(F)F)c2=O)c(F)cc1Cl (centres undefined)	none (no result: Tau fluor cs, Tau FP inhib, Tau ThT inhib)
CN1C2CCC1/C(=C/c1ccccn1)C(=O)/C2=C\c1ccccn1	Tau FP inhib inconclusive, Tau ThT inhib 4.47µM
O=S1(=O)CCN(CCc2c[nH]c3ccccc23)CC1	none
Cc1ccc(-n2c(O)c(/C=C3/C(c4ccccc4)=Nc4ccccc43)c(=O)[nH]c2=O)cc1	Tau fluor cs inconclusive, Tau FP inhib inconclusive, Tau ThT inhib 12.6µM
O=C(O)c1ccc2c(c1)C1C(Cl)C(Sc3ccccc3[N+](=O)[O-])CC1C(c1cccc([N+](=O)[O-])c1)N2 (centres undefined)	Tau ThT inhib inconclusive
Cc1ccccc1-n1c(O)c(/C=C/C=Nc2ccccc2)c(=O)[nH]c1=O	Tau ThT inhib inconclusive
O=C(O)c1cccc2c1NC(c1cccc([N+](=O)[O-])c1)C1CC(Sc3ccccc3[N+](=O)[O-])C(Cl)C21 (centres undefined)	Tau fluor cs inconclusive, Tau FP inhib inconclusive, Tau ThT inhib 31.6µM
Cc1cccc(-n2c(O)c(/C=C3/C(c4ccccc4)=Nc4ccccc43)c(=O)[nH]c2=O)c1	Tau ThT inhib inconclusive
O=C1NC(=O)N(c2ccccc2)C(=O)/C1=C\c1ccc([N+](=O)[O-])s1	Tau fluor cs inconclusive, Tau FP inhib inconclusive (no result: Tau ThT inhib)
Cc1ccccc1-n1c(O)c(C=Nc2ccc(N(C)C)cc2)c(=O)[nH]c1=O	Tau fluor cs inconclusive, Tau FP inhib inconclusive, Tau ThT inhib 28.2µM
Cc1ccccc1-n1c(O)c(/C=C2/C(c3ccccc3)=Nc3ccccc32)c(=O)[nH]c1=O	TexasRed fluor 31.6µM[quencher], TRb SRC2 PPI inconclusive
CN1C(=O)C(=Cc2cc([N+](=O)[O-])ccc2N2CCCCC2)C(=O)N(C)C1=O	none
O=C1NC(=O)C(=CN2CCc3ccccc32)C(=O)N1	Tau FP inhib inconclusive, Tau ThT inhib 10µM
CCC(C)N1C(=O)/C(=C/c2ccc3c(c2)CCN3CCCCl)C(=O)NC1=S (centres undefined)	Tau fluor cs inconclusive, Tau FP inhib inconclusive, Tau ThT inhib 31.6µM
CN1C(=O)C(=Cc2sc(=O)n(-c3ccccc3)c2N2CCCCC2)C(=O)N(C)C1=O	Tau ThT inhib 25.1µM
CN(C)c1ccc(NC(=O)Oc2ccccc2)cc1	TexasRed fluor inconclusive, Tau fluor cs inconclusive, Tau FP inhib inconclusive, TRb SRC2 PPI 44.7µM, Tau ThT inhib 14.1µM
CN1C(=O)NC(=O)/C(=C/c2ccc([N+](=O)[O-])s2)C1=O	Tau fluor cs inconclusive, Tau FP inhib 28.2µM (no result: Tau ThT inhib)
CN1C(=O)C(=Cc2ccc(N3CCCCCC3)o2)C(=O)N(C)C1=S	Tau fluor cs inconclusive, Tau ThT inhib 12.6µM
CCOc1ccc(C(C)(C)COCc2cccc(Oc3ccccc3)c2)cc1	none (no result: Tau fluor cs, Tau FP inhib, Tau ThT inhib)
[Cu+2].[O-]c1cccc2cccnc12.[O-]c1cccc2cccnc12	none (no result: Tau fluor cs, Tau FP inhib, Tau ThT inhib)
Cc1cccc(N2C(=O)NC(=O)/C(=C\c3ccc4c(c3)CCCN4Cc3ccccc3)C2=O)c1	Tau ThT inhib inconclusive
C#CCC1=C(C)[C@H](OC(=O)[C@H]2[C@H](C=C(C)C)C2(C)C)CC1=O	none (no result: Tau fluor cs, Tau FP inhib, Tau ThT inhib)
CN1C(=O)C(Cc2cccc3ccccc23)C(=O)N(C)C1=O	Tau FP inhib inconclusive, Tau ThT inhib 25.1µM
COP(=O)(OC)Oc1nc(Cl)c(Cl)cc1Cl	none (no result: Tau fluor cs, Tau FP inhib, Tau ThT inhib)
NCC(O)c1cc(O)c(O)cc1F (centres undefined)	Tau FP inhib inconclusive, Tau ThT inhib 11.2µM
CN1C(=O)C(Cc2c[nH]c3ccccc23)C(=O)N(C)C1=O	Tau FP inhib inconclusive, Tau ThT inhib 22.4µM
CCC(C)(c1ccc(O)cc1)c1ccc(O)cc1	none (no result: Tau fluor cs, Tau FP inhib, Tau ThT inhib)
CNC(=O)O/N=C(\C)SC	none (no result: Tau fluor cs, Tau FP inhib, Tau ThT inhib)
CCC(C)NC(=O)c1c(N)n(Cc2ccc3c(c2)OCO3)c2nc3ccccc3nc12 (centres undefined)	Tau fluor cs inconclusive, Tau FP inhib inconclusive, Tau ThT inhib 20µM
O=C(Nc1ccccc1)Nc1cnns1	none (no result: Tau fluor cs, Tau FP inhib, Tau ThT inhib)
CC1=NNC(=O)N(/N=C/c2cccnc2)C1	none (no result: Tau fluor cs, Tau FP inhib, Tau ThT inhib)
Cc1ccc(N=Nc2cc(C)ccc2N)cc1	Tau fluor cs 17.8µM[quencher], Tau ThT inhib 11.2µM
COc1ccc(OC)c(N2C(=O)NC(=O)/C(=C\c3ccc([N+](=O)[O-])s3)C2=O)c1	Tau fluor cs inconclusive, Tau FP inhib inconclusive, TRb SRC2 PPI inconclusive, Tau ThT inhib 11.2µM
